For orientation: AC50 means the concentration at which the activity in the assay is half-maximal.

“And” between values parts separate entries of the source, which are not always exact repeats. Equal values may be shown once. Results filed as inconclusive are left out. The source holds several records for some structures; these can differ, active in one and inactive in another. The source made the active and inactive calls. Rule for the calls, unless noted: active = hit-call score of the fitted dose curve at least 0.9, where 1 is the maximum; inactive = score below 0.9.

This note sets out measurements from PubChem BioAssay (EPA / NIEHS).

Experiment [1] is described as follows: IUF_NPC2c_oligodendrocyte_migration_120hr: Leibniz Research Institute for Environmental Medicine (IUF) 120-hour Neural Progenitor Cell Migration Assay for Oligodendrocyte Migration (NPC2c) (AID 2284297).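 Note: O4-positive oligodendrocyte migration distance divided by radial glia migration distance.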 In short, it runs like this: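 hNPC spheres (GW 16-19 cortex), PDL/laminin, DMEM/F12 3:1 + 1% N2, 37C. Dosing day 0–5, half feed day 3, DMSO ≤0.1%. Fixed 120 h; O4 ICC + Hoechst, HCI. Readout: mean oligodendrocyte distance from sphere edge / radial glia distance.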

The nature of experiment [2]: IUF_NPC2a_radial_glia_migration_120hr: Leibniz Research Institute for Environmental Medicine (IUF) 120-hour Neural Progenitor Cell Migration Assay for Radial Glia Migration (NPC2a) (AID 2284298). In short, it runs like this: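 Hoechst-stained nuclei imaged at 120 h; algorithm maps sphere core by densest nuclei, sets migration edge at density threshold, gives radial glia migration distance (um) per well vs DMSO. hNPC spheres (0.3 mm), PDL/laminin, DMEM/F12 3:1 + 1% N2.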

Experiment [3] is described as follows: IUF_NPC2a_radial_glia_migration_72hr: Leibniz Research Institute for Environmental Medicine (IUF) 72-hour Neural Progenitor Cell Migration Assay for Radial Glia Migration (NPC2a) (AID 2284299). In short, it runs like this:
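Primary hNPC spheres, fetal brain GW 16-19, on PDL/laminin; DMEM/F12 3:1 + 1% N2. Compound dosed day 0, 7 conc. + SC, half-medium refresh day 3. 72 h brightfield, migration distance core-to-front (um), 4 directions averaged.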

Experiment [4] in a line: IUF_NPC2b_neuronal_migration_120hr: Leibniz Research Institute for Environmental Medicine (IUF) 120-hour Neural Progenitor Cell Migration Assay for Neuron Migration (NPC2b) (AID 2284300). In short, it runs like this:
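hNPC spheres, PDL/laminin, DMEM:F12 3:1 + 1% N2, 37C/5% CO2; 7 concentrations + solvent control (DMSO ≤0.1%), 5 d exposure, half-feed day 3. Fix 120 h, TUBB3 ICC, HCI: mean neuron migration distance ÷ glia distance.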

Experiment [5] can be described thus: IUF_NPC3_neuronal_differentiation_120hr: Leibniz Research Institute for Environmental Medicine (IUF) 120-hour Neuronal Differentiation Assay (NPC3) (AID 2284301). In a few lines:
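Primary human fetal neural progenitor spheres (GW 16-19, 0.3 mm) plated on poly-D-lysine/laminin in N2 medium, exposed from day 0 for 120 h with half-medium refresh at day 3. TUBB3+ cells as percent of Hoechst nuclei in migration area; DMSO baseline.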

A short description of experiment [6]: IUF_NPC4_neurite_length_120hr: Leibniz Research Institute for Environmental Medicine (IUF) 120-hour Neuronal Morphology Assay for Neurite Length (NPC4) (AID 2284302). In a few lines:
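Human fetal cortex (GW 16-19) neural progenitor spheres, 0.3 mm, were plated on poly-D-lysine/laminin in N2 differentiation medium and exposed from day 0 for 120 h, half-feeding at day 3. Mean TUBB3+ neurite length (µm) came from skeletonized images, relative to DMSO.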

Experiment [7] is described as follows: IUF_NPC5_oligodendrocyte_differentiation_120hr: Leibniz Research Institute for Environmental Medicine (IUF) 120-hour Oligodendrocyte Differentiation Assay (NPC5) (AID 2284304; active = hit-call score of the fitted dose curve at least 0.9, where 1 is the maximum;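 note: share of O4-positive cells among Hoechst nuclei found by CNN image analysis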). As for the experimental part:
IUF_NPC2-5 is a cell-based, multiplexed assay that uses hNPC, a human primary neural progenitor cells, with measurements taken at 72 or 120 hours after chemical dosing in a 96-well plate. Human neural progenitor cells (hNPC) are generated from human fetal brain cortex at gestational week (GW) 16-19. In the neural progenitor cell migration and differentiation assay (NPC2-5), hNPCs grown as spheres are plated on an extracellular matrix and migrate and differentiate out of the sphere core. The processes radial glia migration, neuronal and oligodendrocyte migration as well as neuronal differentiation, neuronal morphology and oligodendrocyte differentiation are studied using automated phase contrast imaging and automated fluorescence imaging in combination with high content image analysis. In parallel, the cell viability is assessed using an alamar blue viability assay and the cytotoxicity using a lactate dehydrogenase dependent membrane integrity assay.IUF_NPC5_oligodendrocyte_differentiation_120hr is one of 12 assay components measured from the IUF_NPC2-5 assay. Oligodendrocyte differentiation at 120 hr is determined as the number of all O4-positive cells in percent of the number of Hoechst-positive nuclei in the total neurosphere migration area (see IUF_NPC2a_ glia_migration_120hr) after 120 hr of migration/differentiation. Oligodendrocytes are automatically identified using a convolutional neural network (CNN) that was trained using manually annotated images of differentiated oligodendrocytes.Data from the IUF_NPC5_oligodendrocyte_differentiation_120hr component was analyzed at the endpoint IUF_NPC5_oligodendrocyte_differentiation_120hr in the positive analysis fitting direction relative to DMSO as the negative control and baseline of activity. Using a type of differentiation reporter, loss-of-signal activity can be used to understand developmental effects.
Culture protocol: After the cell expansion period the cells are cultured for up to four weeks in which they are passaged every week as described in 3.6. […]

Read-out in experiment [8]: TIMP metallopeptidase inhibitor 2 (TIMP2), TIMP2 (gene 7077)
As to the kind of experiment: BSK_hDFCGF_TIMP2: BioMAP Diversity Plus: hDFCGF Assay for TIMP metallopeptidase inhibitor 2 (TIMP2) Biomarker Activity (AID 2284289). The following applies: primary human foreskin fibroblasts. In a few lines: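 Primary human foreskin fibroblasts in the hDFCGF system, dosed for 24 h; TIMP-2 level measured by ELISA, fitted in the positive direction against DMSO; cytotoxicity checked in parallel by sulforhodamine B total protein staining.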

Read-out in experiment [9]: Thrombomodulin, THBD (gene 7056)
As to the kind of experiment: BSK_LPS_Thrombomodulin: BioMAP Diversity Plus: LPS Assay for Thrombomodulin Biomarker Activity (AID 2284296). As to conditions: primary human HUVEC with PBMC. In a few lines:
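Human umbilical vein endothelial cells co-cultured with PBMC and stimulated with LPS; cell-surface thrombomodulin measured by ELISA 24 hours after compound. Gain or loss versus DMSO; cytotoxicity checked by SRB staining in parallel cultures.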

Read-out in another experiment: CD69, CD69 (gene 969)
As to the kind of experiment: BSK_LPS_CD69: BioMAP Diversity Plus: LPS Assay for CD69 Biomarker Activity (AID 2284303). The following applies: primary human HUVEC with PBMC. In a few lines:
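Human umbilical vein endothelial cells co-cultured with PBMC under LPS stimulation, chemical exposure 24 h; cell-surface CD69 measured by ELISA and fitted in the positive direction versus DMSO.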

On to `Oc1c(Cl)cc(Cl)c(Cl)c1Cc1c(O)c(Cl)cc(Cl)c1Cl`, for which the AC50 in experiment [1] was 124 nM (active); in [2], 272 nM (active); in experiment [3], 380 nM (active); in [4], 566 nM (active); in experiment [5], 472 nM (active); in [6] it was 168 nM (active). The AC50 in [7] is 75.1 nM (active).
Turning to `COCCOCCOCCO`, the outcome in experiment [1], in experiment [2], in experiment [3], in experiment [4], in experiment [5] and in [7] was inactive.
On to `CCCCCCC(CO)CCCC` (stereo not drawn), for which, in experiment [8], the AC50 is 30.6 µM (active) and 37.3 µM (active). Further, the outcome is “inactive” in experiment [9] and “inactive” in the experiment with CD69, CD69 (gene 969).
Consider `O=C(Nc1ccc2c(O)c(N=Nc3ccc(N=Nc4ccc(S(=O)(=O)O)cc4)cc3)c(S(=O)(=O)O)cc2c1)c1ccccc1`, for which the outcome in [8] is “inactive”; in experiment [9] it was “inactive”; with CD69, CD69 (gene 969), “inactive”.
For `CC1(C)CCC[C@]2(C)[C@H]3CCO[C@]3(C)CC[C@@H]12`, the AC50 in [8] was 36.4 µM (active) and 37.9 µM (active). Moreover, the outcome in experiment [9] was “inactive”; with CD69, CD69 (gene 969), “inactive”.
As to `CN(C)CCOC(C)(c1ccccc1)c1ccccn1` (stereo not drawn), the compound was classed as inactive in experiment [1], in experiment [2], in [3], in experiment [4], in experiment [5] and in experiment [6].
Turning to `C=CC(C)(O)CCC=C(C)C` (stereo not drawn), the outcome in experiment [8] is “inactive”; in experiment [9] it was “inactive”; with CD69, CD69 (gene 969) it was “inactive”.
For the compound `CC(CN=Cc1ccccc1O)N=Cc1ccccc1O` (stereo not drawn), the outcome in experiment [8] was “inactive”; in experiment [9], “inactive”; with CD69, CD69 (gene 969), “inactive”.
Turning to `O=CN1CCOCC1`, the outcome in [8] is “inactive”; in experiment [9], “inactive”; with CD69, CD69 (gene 969) it was “inactive”.
For the compound `CCOC(=O)C(C#N)=C(c1ccccc1)c1ccccc1`, the outcome in experiment [8] was “inactive”; in [9], “inactive”; in the experiment with CD69, CD69 (gene 969) it was “inactive”. The AC50 with CD69, CD69 (gene 969) is 27900 nM (active).
Regarding `COCCc1ccc(OCC(O)CNC(C)C)cc1` (stereo not drawn), the outcome in [1], in experiment [2], in experiment [3], in [4], in experiment [5] and in experiment [6] was inactive. Further, the call in [7] was inactive.
